This passage reports growth results from PubChem BioAssay (NCI).

Compounds without any hit were thinned out: in the full panel of roughly 83,000, 20% have a hit.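 Compound tested at a single concentration for 48 hours in 96-well plates; a percent growth value below 10 was scored as active.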 The source made the active and inactive calls.

The test has as its system HL-60(TB) leukemia. In words: NCI-60 one-dose screen, 48 h (100 = growth as untreated, 0 = no growth, -100 = all killed). Conditions: 10 µM unless noted.
`CCCCCCCCCCCCCC[n+]1ccc2c(C)c3c(c(C)c2c1)c1cc(O)ccc1n3CC`: the growth is -40.6% (active).

As to `O=C(OCC1OC(n2cc(C(F)(F)F)c(=O)[nH]c2=O)CC1OC(=O)c1ccc([N+](=O)[O-])cc1)c1ccc([N+](=O)[O-])cc1` (stereo not given), the growth is 62.7% (inactive). With `Cc1cc(N2CCN(C)CC2)nc(N(CCNc2ccnc3cc(Cl)ccc23)Cc2ccco2)n1` the figure was 8.29% (active). In the case of `O=C(N/N=C\c1cc(Br)cc(Br)c1O)N/N=C/c1cc(Br)cc(Br)c1O`, the growth was 8.67% (active). With `COc1ccc2c(N)ncc(C#Cc3cc(C(=O)Nc4ccc(CN5CCN(C)CC5)c(C(F)(F)F)c4)cnc3C)c2c1` the figure was 43.9% (inactive); with `Nc1ncn([C@@H]2O[C@H](CO)[C@@H](O)C2(F)F)c(=O)n1`, 25.2% (inactive). As for `COC(=O)c1ccc2c(c1)c1c(C)c3ccncc3c(C)c1n2C`, the figure is 32.5% (inactive); as for `O=C1CC[C@@H](C(=O)N[C@H]2CSSC[C@@H](C(=O)N/C=C/c3ccc(O)cc3)NC(=O)[C@H](Cc3ccccc3)NC(=O)[C@@H]3CCCN3C(=O)[C@@H]3CCCN3C2=O)N1`, 74% (inactive). As to `CC(C)CN(C(=O)c1ccc(Cl)cc1)c1c(N)n(CC(C)C)c(=O)[nH]c1=O`, the growth is 90.8% (inactive). As for `Cc1ccc(-c2nc(C#N)c(S(=O)(=O)N(C)C)o2)cc1`, the figure is 0.829% (active); as for `O=C(Nc1ccncc1)C(=O)c1cn(S(=O)(=O)c2ccc(Cl)cc2)c2ccccc12`, 18.3% (inactive).

For `Cc1c(C(=O)Nc2nc3ccccc3[nH]2)cnn1-c1ccccn1`, the growth is 58.5% (inactive). `Fc1ccc(NCc2cn(-c3ccccc3)nc2-c2ccc(OCc3ccccc3)cc2)cc1Cl`: the growth was 79.5% (inactive). As for `CCN1C(=O)/C(=C/C(=O)OC)S/C1=N\NC(=O)c1cc2ccc1/C=C\c1ccc(cc1)/C=C\2`, the figure is 88.4% (inactive); as for `CCOC(=O)c1c(C)nc2c(c1N)/C(=C/c1ccccn1)C(=O)N2Cc1ccccc1`, -5.96% (active). As for `CCCCCCN(CCCCCC)c1ccc(/C=C2/SC(=O)NC2=O)c(C)c1`, the figure is 77.1% (inactive); as for `N#Cc1nc(-c2ccc(F)cc2)oc1S(=O)(=O)N1CCN(c2ccc(F)cc2)CC1`, 52.3% (inactive); as for `CCCCC(CC)CN=C(N)NC(N)=NCCCCCCN=C(N)NC(N)=NCC(CC)CCCC` (stereo not given), -76.8% (active). As for `O=c1ccn(C2OC(CO)C(O)C2F)c(=O)[nH]1` (stereo not given), the growth is 130% (inactive). As for `COC(=O)c1ccc2[nH]c(O)c(C(=Nc3ccc(N(C)C(=O)CN4CCN(C)CC4)cc3)c3ccc(OC)cc3)c2c1`, the figure is -13.8% (active). Consider `Cn1cc(-c2csc(-c3cn(CCNC(=O)OC(C)(C)C)c4ccc(F)cc34)n2)c2cccnc21`, for which the growth is 42.7% (inactive). With `O=C(Nc1ccccc1OC(=O)c1ccccc1)c1ccccc1`, the growth is 0.315% (active). As for `O=C1C=C(O)c2ccccc2C1=O.[Ag]`, the growth was 96% (inactive).

`O=c1c2ccccc2n(C[C@H]2CO2)c2ccccc12`: the growth was -44.5% (active). Consider `O=C(COc1ccc(Cl)cc1)N1CCN(Cc2ccc3c(c2)OCO3)CC1`, for which the growth was 109% (inactive). Take `COc1cc2nc(-c3cccc4cccnc34)nc(NC3CCN(Cc4ccccc4)CC3)c2cc1OC`: the growth is -63.4% (active). As for `Cc1cc(C)c(-c2cc(O)c(-c3c(C)cc(C)cc3C)cc2O)c(C)c1`, the growth was -24.4% (active). With `CCc1c(C)c2ccc(OCC(=O)N=Nc3c(O)[nH]c4ccccc34)c(C)c2oc1=O` the figure was -22.3% (active); with `[O-]/[N+](=C\c1ccccc1)CC1(O)CCCCC1`, 98.5% (inactive). Regarding `NC(=O)NCC1CCCCC1`, the growth was 91.3% (inactive). As for `CCOc1ccc([C@@H]2[C@@H](Oc3ccccc3)C(=O)N2c2cc(OC)c(OC)c(OC)c2)cc1`, the figure is -36% (active). As for `Cc1cc(-c2cc(C)c(O)c(C)c2)cc(C)c1O`, the growth is 63.6% (inactive). As for `COc1ccc(C2CC(c3cc(OC)c(OC)c(OC)c3)=NO2)cc1OCCCCOc1cc2c(cc1OC)C(=O)N1CCC[C@H]1C=N2` (stereo not given in full), the figure is 34% (inactive); as for `NC[C@@](O)(c1ccc(Cl)cc1)c1ccc(-c2cn[nH]c2)cc1`, -42.8% (active); as for `N#CC1C(C#N)C(C(=O)c2ccc(Br)cc2)N2c3ccccc3C=CC12` (stereo not given), 94.3% (inactive). With `O=C(O)c1ccc2cccnc2c1O` the figure was -20.5% (active).

As for `O=C(COc1ccc(/C=C2\Cc3ccc(Cl)cc3C2=O)cc1)Nc1nc2ccccc2s1`, the growth is 117% (inactive).

Take `c1ccc(-c2ccc(-c3nc4ccccc4[nH]3)cc2)cc1`: the growth was 66.7% (inactive). For the molecule `Nc1nc2c(c3cnccc13)C(c1cccc(Cl)c1)Cc1cnccc1-2` (stereo not given), the growth is 4.89% (active). With `CCC(O)(C(c1ccccc1)c1ccccn1)C(c1ccccc1)c1ccccn1` (stereo not given) the figure was 79% (inactive).
